First the molecules themselves.
B1: CAUUUCG (DNA:RNA)
RNA: GGGAGACCGGAAUUCAGAUUGUCCCAUUUCGUUAAAUCCCGUCGUAGCCACCA
DNA 1: CAATCTGAATTCCGGTCTCCC
DNA 2: TGGTGGCTACGACGGGATT
B2: UAUCCUA (DNA:RNA)
RNA: B1 RNA with C25U, U28C, U29C, C30U, G31A
DNA 1: CAATCTGAATTCCGGTCTCCC
DNA 2: TGGTGGCTACGACGGGATT
B3: GAGGAUC (DNA:RNA)
RNA: B1 RNA with C25G, U27G, U28G, U29A, C30U, G31C
DNA 1: CAATCTGAATTCCGGTCTCCC
DNA 2: TGGTGGCTACGACGGGATT
B4: GUAUACA (DNA:RNA)
RNA: B1 RNA with C25G, A26U, U27A, U29A, G31A
DNA 1: CAATCTGAATTCCGGTCTCCC
DNA 2: TGGTGGCTACGACGGGATT
B5: GUUGCGA (DNA:RNA)
RNA: B1 RNA with C25G, A26U, U28G, U29C, C30G, G31A
DNA 1: CAATCTGAATTCCGGTCTCCC
DNA 2: TGGTGGCTACGACGGGATT
B6: AUCUGUA (DNA:RNA)
RNA: B1 RNA with C25A, A26U, U27C, U29G, C30U, G31A
DNA 1: CAATCTGAATTCCGGTCTCCC
DNA 2: TGGTGGCTACGACGGGATT
B7: ACGGGUC (DNA:RNA)
RNA: GGGAGACCGGAAUUCAGAUUGUCCACGGGUCUUAAAUCCCGUCGUAGCCACCA
DNA 1: CAATCTGAATTCCGGTCTCCC
DNA 2: TGGTGGCTACGACGGGATT
B8: UGUGAUC (DNA:RNA)
RNA: B7 RNA with A25U, C26G, G27U, G29A
DNA 1: CAATCTGAATTCCGGTCTCCC
DNA 2: TGGTGGCTACGACGGGATT
B9: CCAGUCU (DNA:RNA)
RNA: B1 RNA with A26C, U27A, U28G, G31U
DNA 1: CAATCTGAATTCCGGTCTCCC
DNA 2: TGGTGGCTACGACGGGATT
B10: UCAGGUC (DNA:RNA)
RNA: B7 RNA with A25U, G27A
DNA 1: CAATCTGAATTCCGGTCTCCC
DNA 2: TGGTGGCTACGACGGGATT
B11: GGAAAAU (DNA:RNA)
RNA: GGGAGACCGGAAUUCAGAUUGUCCGGAAAAUUUAAAUCCCGUCGUAGCCACCA
DNA 1: CAATCTGAATTCCGGTCTCCC
DNA 2: TGGTGGCTACGACGGGATT
B12: CUAUCGG (DNA:RNA)
RNA: B1 RNA with A26U, U27A, U29C, C30G
DNA 1: CAATCTGAATTCCGGTCTCCC
DNA 2: TGGTGGCTACGACGGGATT
B13: CAUAACG (DNA:RNA)
RNA: B1 RNA with U28A, U29A
DNA 1: CAATCTGAATTCCGGTCTCCC
DNA 2: TGGTGGCTACGACGGGATT
B14: UGGGGGC (DNA:RNA)
RNA: B7 RNA with A25U, C26G, U30G
DNA 1: CAATCTGAATTCCGGTCTCCC
DNA 2: TGGTGGCTACGACGGGATT
B15: UGGGCUG (DNA:RNA)
RNA: B7 RNA with A25U, C26G, G29C, C31G
DNA 1: CAATCTGAATTCCGGTCTCCC
DNA 2: TGGTGGCTACGACGGGATT
B16: UGUGGGC (DNA:RNA)
RNA: B7 RNA with A25U, C26G, G27U, U30G
DNA 1: CAATCTGAATTCCGGTCTCCC
DNA 2: TGGTGGCTACGACGGGATT
B17: CACUUGC (DNA:RNA)
RNA: B1 RNA with U27C, C30G, G31C
DNA 1: CAATCTGAATTCCGGTCTCCC
DNA 2: TGGTGGCTACGACGGGATT
B18: GUAUGCA (DNA:RNA)
RNA: B1 RNA with C25G, A26U, U27A, U29G, G31A
DNA 1: CAATCTGAATTCCGGTCTCCC
DNA 2: TGGTGGCTACGACGGGATT
B19: CCAUGCC (DNA:RNA)
RNA: B7 RNA with A25C, G27A, G28U, U30C
DNA 1: CAATCTGAATTCCGGTCTCCC
DNA 2: TGGTGGCTACGACGGGATT
B20: GCAUGCC (DNA:RNA)
RNA: B7 RNA with A25G, G27A, G28U, U30C
DNA 1: CAATCTGAATTCCGGTCTCCC
DNA 2: TGGTGGCTACGACGGGATT
B21: GGAUGCG (DNA:RNA)
RNA: B1 RNA with C25G, A26G, U27A, U29G
DNA 1: CAATCTGAATTCCGGTCTCCC
DNA 2: TGGTGGCTACGACGGGATT
B22: CGAUGCC (DNA:RNA)
RNA: B1 RNA with A26G, U27A, U29G, G31C
DNA 1: CAATCTGAATTCCGGTCTCCC
DNA 2: TGGTGGCTACGACGGGATT
B23: GCAUCCC (DNA:RNA)
RNA: B7 RNA with A25G, G27A, G28U, G29C, U30C
DNA 1: CAATCTGAATTCCGGTCTCCC
DNA 2: TGGTGGCTACGACGGGATT
B24: GCAUGCG (DNA:RNA)
RNA: B1 RNA with C25G, A26C, U27A, U29G
DNA 1: CAATCTGAATTCCGGTCTCCC
DNA 2: TGGTGGCTACGACGGGATT
B25: AUAUGCA (DNA:RNA)
RNA: B7 RNA with C26U, G27A, G28U, U30C, C31A
DNA 1: CAATCTGAATTCCGGTCTCCC
DNA 2: TGGTGGCTACGACGGGATT
B26: ACAUGCG (DNA:RNA)
RNA: B7 RNA with G27A, G28U, U30C, C31G
DNA 1: CAATCTGAATTCCGGTCTCCC
DNA 2: TGGTGGCTACGACGGGATT
B27: GUAUGCC (DNA:RNA)
RNA: B7 RNA with A25G, C26U, G27A, G28U, U30C
DNA 1: CAATCTGAATTCCGGTCTCCC
DNA 2: TGGTGGCTACGACGGGATT
B28: GGAUGCA (DNA:RNA)
RNA: B11 RNA with A28U, A29G, A30C, U31A
DNA 1: CAATCTGAATTCCGGTCTCCC
DNA 2: TGGTGGCTACGACGGGATT
B29: GGAUGCC (DNA:RNA)
RNA: B11 RNA with A28U, A29G, A30C, U31C
DNA 1: CAATCTGAATTCCGGTCTCCC
DNA 2: TGGTGGCTACGACGGGATT
B30: AGGAUUU (DNA:RNA)
RNA: B7 RNA with C26G, G28A, G29U, C31U
DNA 1: CAATCTGAATTCCGGTCTCCC
DNA 2: TGGTGGCTACGACGGGATT
B31: CUUUGGG (DNA:RNA)
RNA: B1 RNA with A26U, U29G, C30G
DNA 1: CAATCTGAATTCCGGTCTCCC
DNA 2: TGGTGGCTACGACGGGATT

Residue numbers refer to the chain shown, from its start. The full ranking holds about 16,000 sequences; the median of “ka relative to ugcaugu” is about 0.0091, and the highest 2% start at about 0.032. The list comes from a sample in which the highest values are over-represented; it also holds similar and randomly drawn sequences.

For this test, the target named is T1, RBFOX1 RRM (Homo sapiens, UniProt Q9NWB1 109-208).
T1 sequence: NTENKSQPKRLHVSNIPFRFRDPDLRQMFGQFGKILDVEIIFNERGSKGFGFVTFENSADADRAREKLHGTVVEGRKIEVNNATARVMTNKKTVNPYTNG
Nature of the test: EMSA; HiTS-Eq, 1 nM pool, 10 min; buffer printed only for the single-RNA assays: 10 mM Tris pH 7.5, 150 mM NaCl, 3.4 mM EDTA, 0.001% NP-40, 30 C. The note with it: tags: His6 N-terminal (pET28a); label: 5' 32P. The method, boiled down:
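Purified wild-type or mutant RbFox RRM at increasing concentrations was equilibrated with 1 nM of 5′-radiolabelled RNA carrying 7 randomized nucleotides for 10 min in 50 µL. Unbound RNA was separated by 8% native PAGE and sequenced. Relative association constants came from read-count changes of each RNA species compared with the control reaction, normalised to the cognate motif.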
In general terms: A gel shift assay detects complexes by their altered migration in electrophoresis.
For B1, the binding signal is 0.00769 KA relative to UGCAUGU.
The figure for B2 is 0.00279 KA relative to UGCAUGU; for B3 it is 0.0149 KA relative to UGCAUGU.
The figure for B4 is 0.00201 KA relative to UGCAUGU; for B5 it is 0.0206 KA relative to UGCAUGU.
Regarding B6, the binding signal was 0.00557 KA relative to UGCAUGU.
For B7 the value was 0.0159 KA relative to UGCAUGU; for B8, 0.0227 KA relative to UGCAUGU.
The figure for B9 is 0.00457 KA relative to UGCAUGU; for B10 it is 0.0155 KA relative to UGCAUGU; for B11 it is 0.00757 KA relative to UGCAUGU.
The figure for B12 is 0.00622 KA relative to UGCAUGU.
Consider B13, for which the binding signal was 0.00316 KA relative to UGCAUGU.
For B14, the binding signal is 0.014 KA relative to UGCAUGU.
For B15, the binding signal was 0.039 KA relative to UGCAUGU.
For the molecule B16, the binding signal is 0.0102 KA relative to UGCAUGU.
For B17 the value was 0.00965 KA relative to UGCAUGU; for B18, 0.0319 KA relative to UGCAUGU; for B19, 0.00772 KA relative to UGCAUGU.
Regarding B20, the binding signal was 0.829 KA relative to UGCAUGU.
The figure for B21 is 0.0222 KA relative to UGCAUGU.
Regarding B22, the binding signal was 0.012 KA relative to UGCAUGU.
For B23 the value was 0.0182 KA relative to UGCAUGU; for B24, 0.916 KA relative to UGCAUGU.
For B25, the binding signal was 0.0145 KA relative to UGCAUGU.
The figure for B26 is 0.00768 KA relative to UGCAUGU; for B27 it is 0.0139 KA relative to UGCAUGU.
For B28 the value was 0.0274 KA relative to UGCAUGU.
The figure for B29 is 0.0339 KA relative to UGCAUGU; for B30 it is 0.0177 KA relative to UGCAUGU; for B31 it is 0.00295 KA relative to UGCAUGU.

(Values after publication PMC9911399, “Two distinct binding modes provide the RNA-binding protein RbFox with extraordinary sequence specificity”.)
